Assay results from PubChem BioAssay AID2283179 (EPA ToxCast).
Results filed as inconclusive are left out. Calls of active or inactive are those of the source. The calls were made as follows: active = hit-call score of the fitted dose curve at least 0.9, where 1 is the maximum; inconclusive = response in the unintended direction; inactive = score below 0.9.

target: human Microtubule Affinity Regulating Kinase 1 (MARK1), MARK1 (gene 4139) (UniProt Q9P0L2); assay: NVS_ENZ_hMARK1: NovaScreen (NVS) Enzymatic Assay for human Microtubule Affinity Regulating Kinase 1 (MARK1)
Sequence (Q9P0L2 whole entry, looked up): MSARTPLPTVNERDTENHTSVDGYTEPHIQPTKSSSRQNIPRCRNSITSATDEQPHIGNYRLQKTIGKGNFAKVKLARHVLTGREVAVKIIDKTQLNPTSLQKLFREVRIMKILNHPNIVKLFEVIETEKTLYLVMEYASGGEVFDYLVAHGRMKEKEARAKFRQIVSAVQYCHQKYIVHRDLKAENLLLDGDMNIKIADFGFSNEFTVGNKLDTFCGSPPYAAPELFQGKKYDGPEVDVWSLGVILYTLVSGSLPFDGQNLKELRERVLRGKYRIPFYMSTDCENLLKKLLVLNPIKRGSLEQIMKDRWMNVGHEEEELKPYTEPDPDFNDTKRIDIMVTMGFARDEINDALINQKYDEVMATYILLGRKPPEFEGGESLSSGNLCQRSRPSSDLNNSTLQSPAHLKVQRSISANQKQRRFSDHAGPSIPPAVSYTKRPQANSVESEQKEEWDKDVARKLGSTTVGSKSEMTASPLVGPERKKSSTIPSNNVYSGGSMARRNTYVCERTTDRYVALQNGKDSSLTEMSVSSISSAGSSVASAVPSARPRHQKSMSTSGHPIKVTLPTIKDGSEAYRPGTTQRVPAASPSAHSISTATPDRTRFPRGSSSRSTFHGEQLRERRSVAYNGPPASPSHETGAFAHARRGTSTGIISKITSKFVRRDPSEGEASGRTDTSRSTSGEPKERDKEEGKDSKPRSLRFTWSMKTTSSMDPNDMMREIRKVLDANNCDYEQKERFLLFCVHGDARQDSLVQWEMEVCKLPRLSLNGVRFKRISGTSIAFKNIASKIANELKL
Experimental: NVS_ENZ_hMARK1 is a biochemical, single-readout assay that uses extracted gene-proteins in a cell-free assay. Measurements were taken 1 hour after chemical dosing in a 384-well plate.NVS_ENZ_hMARK1 is one of one assay component(s) measured or calculated from the NVS_ENZ_hMARK1 assay. It is designed to make measurements of enzyme activity, a form of enzyme reporter, as detected with fluorescence intensity signals by Fluorescence and electrophoretic mobility shift technology.Data from the assay component NVS_ENZ_hMARK1 was analyzed into 1 assay endpoint. This assay endpoint, NVS_ENZ_hMARK1, was analyzed in the positive analysis fitting direction relative to DMSO as the negative control and baseline of activity. Using a type of enzyme reporter, loss-of-signal activity can be used to understand changes in the enzymatic activity as they relate to the gene MARK1. Furthermore, this assay endpoint can be referred to as a primary readout, because this assay has produced multiple assay endpoints where this one serves a enzymatic activity function. To generalize the intended target to other relatable targets, this assay endpoint is annotated to the kinase intended target family, where the subfamily is serine/threonine kinase.
Binding assays used specific radioligands (tritiated, iodinated) with non-radioactive competitive displacement ligands in agonist or antagonist protocols (as indicated) and various reference compounds and inhibitors to titrate specific binding to receptors and transporters. Most enzyme assays (CYPs, kinases, phosphatases, proteases, HDACs) used recombinant protein and specific substrates (fluorescence mostly, some colorimetric and radioactive) and inhibitors, followed by a biochemical separation of substrate and product. All assays for the biochemical HTS were initially run in duplicate at a single concentration (10 uM for CYP450 assays and 25 uM for all others). Assay-chemical combinations meeting a pre-defined threshold (e.g., 30% inhibition and other criteria defined below) were then run in singleton concentration-response format with maximum concentration of 20 uM for CYPs and 50 uM for all others. Each assay was run with positive and negative controls, and concurrent controls on every plate. The follow-up (secondary) screen tested active chemical-pairs in concentration series, as well as a few additional assays not tested in the primary screen, some selected negative inactives, and several cases re-run in the concentration series for confirmatory purposes.

Q: With `S=C([S-])NCCNC(=S)[S-].[Mn+2]` as the compound, how does the AC50 read?
A: 0.406 µM (active)

Q: Which AC50 does the source give for `S=C(S)NCCNC(=S)S.[Mn+2].[S-]C([S-])=NCCN=C([S-])[S-].[Zn+2]` here?
A: 1.38 µM (active)

Q: How did the outcome turn out when `O=C(Nc1ccc([N+](=O)[O-])cc1Cl)c1cc(Cl)ccc1O` was run?
A: inactive

Q: How did the AC50 turn out when `O=C(O)C1(C(=O)Nc2ccc(Cl)cc2Cl)CC1` was run?
A: 7.85 µM (active)
